From PubChem BioAssay (NCI)
About 83,000 compounds went through this panel and 20% of them were active in at least one assay; those are over-represented in the sample as a whole.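 Cell lines were cultured in 96-well plates, exposed to a single compound concentration, and assessed for percent growth 48 hours later.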 The source made the active and inactive calls. The calls were made as follows: active = growth percent below 10; inactive = the rest.

Tested on: HL-60(TB) leukemia
Experiment: NCI-60 one-dose screen, 48 h (100 = growth as untreated, 0 = no growth, -100 = all killed)
Settings: 10 µM unless noted

Compound | growth
COc1cccc(NC(=O)c2sc3nc(C)c(C(O)c4ccccc4)cc3c2N)c1 (centres undefined) | -52% (active)
CCOC(=O)CC1CSC(Nc2ccccc2)=N1 (centres undefined) | 102% (inactive)
O=C1/C(=C(/c2ccccc2)N2CCOCC2)Cc2ccccc21 | 27.5% (inactive)
Cc1cn(-c2cccc(NC(=O)c3ccc(C)c(Nc4nccc(-c5cccnc5)n4)c3)c2)cn1 | 10.4% (inactive)
